Whole data set: some 9,900 sequences, median “r (bound/input frequency ratio)” near 0.7, cut for the highest 2% near 6.5. This excerpt belongs to a sample that is enriched for the highest values.
B1: ENSMUSG00000061578.89|Ksr2 (ssRNA)
RNA: GGGAGUUCUACAGUCCGACGAUCGCUUCGAUAUCCGCAUGCUACAAACAUCUGAUUUUAGAGGUCCCAUUCCAAGAUGGAAGUCACCGGUUGCCGCUGAGCACACAAUUCUGAAGGACAGUAGGCAGUCCUGCAGGUCUUUUUUAGCACAGGGCCUCUCUGGGGACCAGUCCCUGGCCUUCACCCUUCUCCCAUUUUGUAAGAACACUGUUCUAACUCACCUCAUGCCCACGCUACCCUGGGCAACUGGAGAACACCAUAGCGUUUCAGCUGAUGUGACAUUUGGUGUGACCUUUACCAGUUCCUCUUGCGGUCGCACUAGUGUGGAAUUCUCGGGUGUCAAGG
B2: ENSMUSG00000090935.496|Synj2bp (ssRNA)
RNA: GGGAGUUCUACAGUCCGACGAUCGCUUCGAUAUCCGCAUGCUACUUCACAUAACUAAGCCAUUCAGUACUUUUUGAAACUGACUUAGUAACAGGAGUCAUUGUAAGCUCCAUAGAAGGCAAGACGCAUUCCACAUCUUGUCUUGACCAGCAGCACUCUGGAGGCCCAGUGUCUGCUACCCUUCUUGUAUCUGAUGGCAUGGGUAACAGCUCUGCCAUGGGCCUGCUUACUUCUAGUAUUCACCUCAGGGCUUGGAAAUUGGUUUUGAAAGGCUUUUAGACAUAGAAAGUAAAACUAAUGGCAACUCUUGCGGUCGCACUAGUGUGGAAUUCUCGGGUGUCAAGG
B3: ENSMUSG00000032194.286|Kank2 (ssRNA)
RNA: GGGAGUUCUACAGUCCGACGAUCGCUUCGAUAUCCGCAUGCUAGGAUGGGUGGACGGAUGAGUGUGGGGUGGGUGGAUGGAUAAAUGAGCAAUGGAUGAGAAACUGGGUUGGCUGGUGGGUAGAUGUCAUGAUGGAGUCUUUGCACGUGUAUGAAACAGAAAACCAAACUUCAGGACAGACAGCUGCUGGUGUCUCUGGAUGCUCACAGCCUAGGGCACAUUUGAAAGGUCGUGCUCUGAGCUGAGCCCUGAGUUCCAGCCUUGUAGCCAGCAAGGGAGUUUAUUUAAGGUUCUGGAAGCAUCCUCUUGCGGUCGCACUAGUGUGGAAUUCUCGGGUGUCAAGG
B4: ENSMUSG00000058297.17|Spock2|149:153;157:170;179:190;204:210;219:228;234:259 (ssRNA)
RNA: GGGAGUUCUACAGUCCGACGAUCGCUUCGAUAUCCGCAUGCUAGUAGAUAGCCCUCGACGGCCUCGGCAGGCCAGGGUGCCGACGGCCAGAAAGACAGGCCAGAAGAGACCUGGACAACAGCAGGCAACUUAGCAAAUGGAUCCGGAAGUCAGUGCGGAGGACCCUGGCUCCAGUGGGGGAGGACUGGGGACACACGCUACACACAUACACACAUAUGAGAACACACACAUACAUGUGAGAUGUGACACACACAUGUGAGAACACACAUACUGAGAACACACACACACACACACACACACACACUCUUGCGGUCGCACUAGUGUGGAAUUCUCGGGUGUCAAGG
B5: ENSMUSG00000058297.10|Spock2|191:195;199:212;221:232;246:252 (ssRNA)
RNA: GGGAGUUCUACAGUCCGACGAUCGCUUCGAUAUCCGCAUGCUAGGAGGGUGAGGCGGGUGAGGCAGAUGAUGGAGGCUACAUCUGGUAGAUAGCCCUCGACGGCCUCGGCAGGCCAGGGUGCCGACGGCCAGAAAGACAGGCCAGAAGAGACCUGGACAACAGCAGGCAACUUAGCAAAUGGAUCCGGAAGUCAGUGCGGAGGACCCUGGCUCCAGUGGGGGAGGACUGGGGACACACGCUACACACAUACACACAUAUGAGAACACACACAUACAUGUGAGAUGUGACACACACAUGUGAGACUCUUGCGGUCGCACUAGUGUGGAAUUCUCGGGUGUCAAGG
B6: ENSMUSG00000058297.13|Spock2 (ssRNA)
RNA: GGGAGUUCUACAGUCCGACGAUCGCUUCGAUAUCCGCAUGCUAGGCAGAUGAUGGAGGCUACAUCUGGUAGAUAGCCCUCGACGGCCUCGGCAGGCCAGGGUGCCGACGGCCAGAAAGACAGGCCAGAAGAGACCUGGACAACAGCAGGCAACUUAGCAAAUGGAUCCGGAAGUCAGUGCGGAGGACCCUGGCUCCAGUGGGGGAGGACUGGGGAGUGUGGCUUGUGUGUAUGUGUGAUAUGAGAUGUGUGUGUAUGAUGUGAGAUGUGAGUGUGUGAUGUGAGAUGUGUGUAUGUGAGAUGUCUCUUGCGGUCGCACUAGUGUGGAAUUCUCGGGUGUCAAGG
B7: ENSMUSG00000058297.4|Spock2|227:231;235:248 (ssRNA)
RNA: GGGAGUUCUACAGUCCGACGAUCGCUUCGAUAUCCGCAUGCUAGGAGACAGAAGAGGCAGGGGAGGAGGCCGAGGAGGAGGAGGGUGAGGCGGGUGAGGCAGAUGAUGGAGGCUACAUCUGGUAGAUAGCCCUCGACGGCCUCGGCAGGCCAGGGUGCCGACGGCCAGAAAGACAGGCCAGAAGAGACCUGGACAACAGCAGGCAACUUAGCAAAUGGAUCCGGAAGUCAGUGCGGAGGACCCUGGCUCCAGUGGGGGAGGACUGGGGACACACGCUACACACAUACACACAUAUGAGAUGUGCUCUUGCGGUCGCACUAGUGUGGAAUUCUCGGGUGUCAAGG
B8: ENSMUSG00000058297.13|Spock2|173:177;181:194;203:214;228:234;243:252 (ssRNA)
RNA: GGGAGUUCUACAGUCCGACGAUCGCUUCGAUAUCCGCAUGCUAGGCAGAUGAUGGAGGCUACAUCUGGUAGAUAGCCCUCGACGGCCUCGGCAGGCCAGGGUGCCGACGGCCAGAAAGACAGGCCAGAAGAGACCUGGACAACAGCAGGCAACUUAGCAAAUGGAUCCGGAAGUCAGUGCGGAGGACCCUGGCUCCAGUGGGGGAGGACUGGGGACACACGCUACACACAUACACACAUAUGAGAACACACACAUACAUGUGAGAUGUGACACACACAUGUGAGAACACACAUACUGAGAUGUCUCUUGCGGUCGCACUAGUGUGGAAUUCUCGGGUGUCAAGG
B9: ENSMUSG00000058297.12|Spock2 (ssRNA)
RNA: GGGAGUUCUACAGUCCGACGAUCGCUUCGAUAUCCGCAUGCUAGGGUGAGGCAGAUGAUGGAGGCUACAUCUGGUAGAUAGCCCUCGACGGCCUCGGCAGGCCAGGGUGCCGACGGCCAGAAAGACAGGCCAGAAGAGACCUGGACAACAGCAGGCAACUUAGCAAAUGGAUCCGGAAGUCAGUGCGGAGGACCCUGGCUCCAGUGGGGGAGGACUGGGGAGUGUGGCUUGUGUGUAUGUGUGAUAUGAGAUGUGUGUGUAUGAUGUGAGAUGUGAGUGUGUGAUGUGAGAUGUGUGUAUGUGCUCUUGCGGUCGCACUAGUGUGGAAUUCUCGGGUGUCAAGG
B10: ENSMUSG00000058297.7|Spock2|209:213;217:230;239:250 (ssRNA)
RNA: GGGAGUUCUACAGUCCGACGAUCGCUUCGAUAUCCGCAUGCUAGGAGGAGGCCGAGGAGGAGGAGGGUGAGGCGGGUGAGGCAGAUGAUGGAGGCUACAUCUGGUAGAUAGCCCUCGACGGCCUCGGCAGGCCAGGGUGCCGACGGCCAGAAAGACAGGCCAGAAGAGACCUGGACAACAGCAGGCAACUUAGCAAAUGGAUCCGGAAGUCAGUGCGGAGGACCCUGGCUCCAGUGGGGGAGGACUGGGGACACACGCUACACACAUACACACAUAUGAGAACACACACAUACAUGUGAGAUGCUCUUGCGGUCGCACUAGUGUGGAAUUCUCGGGUGUCAAGG
B11: ENSMUSG00000058297.17|Spock2 (ssRNA)
RNA: GGGAGUUCUACAGUCCGACGAUCGCUUCGAUAUCCGCAUGCUAGUAGAUAGCCCUCGACGGCCUCGGCAGGCCAGGGUGCCGACGGCCAGAAAGACAGGCCAGAAGAGACCUGGACAACAGCAGGCAACUUAGCAAAUGGAUCCGGAAGUCAGUGCGGAGGACCCUGGCUCCAGUGGGGGAGGACUGGGGAGUGUGGCUUGUGUGUAUGUGUGAUAUGAGAUGUGUGUGUAUGAUGUGAGAUGUGAGUGUGUGAUGUGAGAUGUGUGUAUGUGAGAUGUGUGUGUGUGUGUGUGUGUGUGUGACUCUUGCGGUCGCACUAGUGUGGAAUUCUCGGGUGUCAAGG
B12: ENSMUSG00000058297.12|Spock2|179:183;187:200;209:220;234:240;249:258 (ssRNA)
RNA: GGGAGUUCUACAGUCCGACGAUCGCUUCGAUAUCCGCAUGCUAGGGUGAGGCAGAUGAUGGAGGCUACAUCUGGUAGAUAGCCCUCGACGGCCUCGGCAGGCCAGGGUGCCGACGGCCAGAAAGACAGGCCAGAAGAGACCUGGACAACAGCAGGCAACUUAGCAAAUGGAUCCGGAAGUCAGUGCGGAGGACCCUGGCUCCAGUGGGGGAGGACUGGGGACACACGCUACACACAUACACACAUAUGAGAACACACACAUACAUGUGAGAUGUGACACACACAUGUGAGAACACACAUACUGCUCUUGCGGUCGCACUAGUGUGGAAUUCUCGGGUGUCAAGG

These binders were tested against TDP-43 (Homo sapiens, UniProt Q13148 1-414) (assay: RNA Bind-n-Seq with designed 260-mer pool; 25 mM Tris-HCl, 150 mM KCl, 3 mM MgCl2, BSA (printed 500 mg/mL), 20 units/mL SUPERase IN; pH not stated; 500 nM RNA pool, 1 h, 4 C; TDP-43 5, 50, 500 nM; high values mean tight binding). Conditions: protein: recombinant; tags: SBP (GST cleaved off with PreScission; pGEX-GST-SBP).
Chain of TDP-43 (Q13148 whole entry): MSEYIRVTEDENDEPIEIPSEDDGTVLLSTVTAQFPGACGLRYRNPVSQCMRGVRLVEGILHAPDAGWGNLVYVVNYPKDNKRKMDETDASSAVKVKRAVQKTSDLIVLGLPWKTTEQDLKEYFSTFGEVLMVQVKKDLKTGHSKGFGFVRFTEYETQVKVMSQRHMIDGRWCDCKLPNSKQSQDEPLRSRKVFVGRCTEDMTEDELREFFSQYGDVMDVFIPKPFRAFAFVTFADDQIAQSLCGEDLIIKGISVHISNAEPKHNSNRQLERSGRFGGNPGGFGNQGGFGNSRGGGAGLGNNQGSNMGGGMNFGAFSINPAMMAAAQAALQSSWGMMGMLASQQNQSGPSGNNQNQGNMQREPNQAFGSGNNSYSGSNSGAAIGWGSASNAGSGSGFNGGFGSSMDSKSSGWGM
In short: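 The incubation lasted 1 h at 4 °C and used 500 nM of an in vitro-transcribed 260-nt 3′ UTR oligo pool with recombinant SBP-tagged TDP-43 at 5, 50 or 500 nM immobilized on streptavidin beads. It took place in 25 mM Tris-HCl, 150 mM KCl, 3 mM MgCl2, BSA and SUPERase IN. Bound RNA was washed, eluted with biotin, converted to cDNA, PCR-amplified and sequenced to give R, each oligo's normalized abundance in the bound sample divided by that in input. Two independent protein batches provided the duplicates.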
With B1 the binding signal was 0.288 R (bound/input frequency ratio).
With B2 the binding signal was 0.243 R (bound/input frequency ratio).
B3 was tested, and the binding signal was 5.11 R (bound/input frequency ratio).
For B4, the binding signal was 2.9 R (bound/input frequency ratio).
For B5, the binding signal was 2.04 R (bound/input frequency ratio).
In the case of B6, the binding signal is reported as 7.72 R (bound/input frequency ratio).
With B7 the binding signal was 2.44 R (bound/input frequency ratio).
For B8, the binding signal was 2.37 R (bound/input frequency ratio).
With B9 the binding signal was 8.09 R (bound/input frequency ratio).
With B10 the binding signal was 2.55 R (bound/input frequency ratio).
With B11 the binding signal was 8.62 R (bound/input frequency ratio).
With B12 the binding signal was 2.28 R (bound/input frequency ratio).
